Over roughly 16,000 sequences, “rpm ratio (pull-down/input)” has its median near 0.5; the highest 2% begin near 5.5. The list comes from a sample in which the highest values are over-represented; it also holds similar and randomly drawn sequences.

For the assay, the target named is T1, MBP-FoxP3dN (Mus musculus, UniProt Q99JB6 188-423).
T1 sequence: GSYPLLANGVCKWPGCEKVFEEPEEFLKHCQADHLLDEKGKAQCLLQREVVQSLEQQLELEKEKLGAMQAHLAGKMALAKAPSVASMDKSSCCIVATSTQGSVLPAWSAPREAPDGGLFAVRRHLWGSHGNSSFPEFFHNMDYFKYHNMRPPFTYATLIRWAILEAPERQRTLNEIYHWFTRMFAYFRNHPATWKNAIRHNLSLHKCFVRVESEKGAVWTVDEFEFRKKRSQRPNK
The assay can be described thus: PD-seq (MBP pull-down with sequencing); 20 mM Tris-HCl pH 7.5, 100 mM NaCl, 1.5 mM MgCl2, 0.4 uM protein, 0.1 uM dsDNA library, 30 min, room temperature, amylose pull-down; high values mean tight binding. The settings on record: protein: recombinant; tags: His6-MBP; chain copies: 2; dsDNA, one strand shown. A digest of the protocol:
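E. coli-expressed mouse FoxP3 or FoxP1 fragment, N-terminus removed and tagged with His6-MBP, was used at 0.4 µM against 0.1 µM of a Klenow-filled degenerate double-stranded DNA library. After 30 min at room temperature in Tris pH 7.5 buffer with NaCl and MgCl2, complexes were pulled down on amylose resin and washed three times. Binding is pull-down over input reads-per-million enrichment from pooled replicates of the proteinase K-released, PCR-barcoded, Illumina-sequenced DNA.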
Consider “GATGATTGTTCTCCCAGCTGATGAATTGGACGACTCGAGTAAACAAATTTTCCTAATCTTTCTGTTCAAGCGCCATCTAC”, for which the binding signal was 0.259 RPM ratio (pull-down/input).

Turning to “GATGATTGTTCTCCCAGCTGATGAATTGGATGGCTCGAGTAAACAAATTTTCCTAATCTTTCTGTTCAAGCGCCATCTAC”, the binding signal is 0.46 RPM ratio (pull-down/input).

With “GATGATTGTTCTCCCAGCTGATGAATTGGTGTTGTCGAGTAAACAAATTTTCCTAATCTTTCTGTTCAAGCGCCATCTAC”, the binding signal is 3.18 RPM ratio (pull-down/input).

As for “GATGATTGTTCTCCCAGCTGATGAATTAATCTATTCGAGTAAACAAATTTTCCTAATCTTTCTGTTCAAGCGCCATCTAC”, the binding signal was 0.398 RPM ratio (pull-down/input).

As to “GATGATTGTTCTCCCAGCTGATGAATTGTAACCATCGAGTAAACAAATTTTCCTAATCTTTCTGTTCAAGCGCCATCTAC”, the binding signal is 1.1 RPM ratio (pull-down/input).

As for “GATGATTGTTCTCCCAGCTGATGAATTACGCCACTCGAGTAAACAAATTTTCCTAATCTTTCTGTTCAAGCGCCATCTAC”, the binding signal is 6.17 RPM ratio (pull-down/input).

As for “GATGATTGTTCTCCCAGCTGATGAATTCGGCACATCGAGTAAACAAATTTTCCTAATCTTTCTGTTCAAGCGCCATCTAC”, the binding signal is 0.778 RPM ratio (pull-down/input).

Consider “GATGATTGTTCTCCCAGCTGATGAATTGTTTGTTTCGAGTAAACAAATTTTCCTAATCTTTCTGTTCAAGCGCCATCTAC”, for which the binding signal is 7.87 RPM ratio (pull-down/input).

Consider “GATGATTGTTCTCCCAGCTGATGAATTCTTCGACTCGAGTAAACAAATTTTCCTAATCTTTCTGTTCAAGCGCCATCTAC”, for which the binding signal is 0.239 RPM ratio (pull-down/input).

In the case of “GATGATTGTTCTCCCAGCTGATGAATTTCGCAACTCGAGTAAACAAATTTTCCTAATCTTTCTGTTCAAGCGCCATCTAC”, the binding signal was 5.53 RPM ratio (pull-down/input).

With “GATGATTGTTCTCCCAGCTGATGAATTTCCGCCTTCGAGTAAACAAATTTTCCTAATCTTTCTGTTCAAGCGCCATCTAC”, the binding signal is 3.28 RPM ratio (pull-down/input).

“GATGATTGTTCTCCCAGCTGATGAATTCCAGCATTCGAGTAAACAAATTTTCCTAATCTTTCTGTTCAAGCGCCATCTAC”: the binding signal was 4.11 RPM ratio (pull-down/input).

Consider “GATGATTGTTCTCCCAGCTGATGAATTGTATGGGTCGAGTAAACAAATTTTCCTAATCTTTCTGTTCAAGCGCCATCTAC”, for which the binding signal was 1.19 RPM ratio (pull-down/input).

Consider “GATGATTGTTCTCCCAGCTGATGAATTGTTTTTTTCGAGTAAACAAATTTTCCTAATCTTTCTGTTCAAGCGCCATCTAC”, for which the binding signal was 4.84 RPM ratio (pull-down/input).

Turning to “GATGATTGTTCTCCCAGCTGATGAATTTGGGTCATCGAGTAAACAAATTTTCCTAATCTTTCTGTTCAAGCGCCATCTAC”, the binding signal was 0.724 RPM ratio (pull-down/input).

With “GATGATTGTTCTCCCAGCTGATGAATTTGGGTGTTCGAGTAAACAAATTTTCCTAATCTTTCTGTTCAAGCGCCATCTAC”, the binding signal was 1.11 RPM ratio (pull-down/input).

On to “GATGATTGTTCTCCCAGCTGATGAATTTCTGTCTTCGAGTAAACAAATTTTCCTAATCTTTCTGTTCAAGCGCCATCTAC”, for which the binding signal is 0.368 RPM ratio (pull-down/input).

Turning to “GATGATTGTTCTCCCAGCTGATGAATTAGCTAAGTCGAGTAAACAAATTTTCCTAATCTTTCTGTTCAAGCGCCATCTAC”, the binding signal is 0.231 RPM ratio (pull-down/input).

For the sequence “GATGATTGTTCTCCCAGCTGATGAATTTGGCATCTCGAGTAAACAAATTTTCCTAATCTTTCTGTTCAAGCGCCATCTAC”, the binding signal was 6.36 RPM ratio (pull-down/input).

For “GATGATTGTTCTCCCAGCTGATGAATTTCTGCAATCGAGTAAACAAATTTTCCTAATCTTTCTGTTCAAGCGCCATCTAC”, the binding signal is 3.01 RPM ratio (pull-down/input).

With “GATGATTGTTCTCCCAGCTGATGAATTCTGCCATTCGAGTAAACAAATTTTCCTAATCTTTCTGTTCAAGCGCCATCTAC”, the binding signal is 4.97 RPM ratio (pull-down/input).

Regarding “GATGATTGTTCTCCCAGCTGATGAATTCAATAGCTCGAGTAAACAAATTTTCCTAATCTTTCTGTTCAAGCGCCATCTAC”, the binding signal is 0.877 RPM ratio (pull-down/input).

On to “GATGATTGTTCTCCCAGCTGATGAATTCCCATTGTCGAGTAAACAAATTTTCCTAATCTTTCTGTTCAAGCGCCATCTAC”, for which the binding signal is 0.454 RPM ratio (pull-down/input).

For “GATGATTGTTCTCCCAGCTGATGAATTAATTATGTCGAGTAAACAAATTTTCCTAATCTTTCTGTTCAAGCGCCATCTAC”, the binding signal was 1.89 RPM ratio (pull-down/input).

Turning to “GATGATTGTTCTCCCAGCTGATGAATTTCTGTTTTCGAGTAAACAAATTTTCCTAATCTTTCTGTTCAAGCGCCATCTAC”, the binding signal was 1.13 RPM ratio (pull-down/input).

For “GATGATTGTTCTCCCAGCTGATGAATTTCGCCTTTCGAGTAAACAAATTTTCCTAATCTTTCTGTTCAAGCGCCATCTAC”, the binding signal is 5.39 RPM ratio (pull-down/input).

For “GATGATTGTTCTCCCAGCTGATGAATTGTATTTATCGAGTAAACAAATTTTCCTAATCTTTCTGTTCAAGCGCCATCTAC”, the binding signal is 6.83 RPM ratio (pull-down/input).

For “GATGATTGTTCTCCCAGCTGATGAATTGTTGTGATCGAGTAAACAAATTTTCCTAATCTTTCTGTTCAAGCGCCATCTAC”, the binding signal was 6.31 RPM ratio (pull-down/input).

For “GATGATTGTTCTCCCAGCTGATGAATTTGCTTATTCGAGTAAACAAATTTTCCTAATCTTTCTGTTCAAGCGCCATCTAC”, the binding signal is 6.84 RPM ratio (pull-down/input).

As to “GATGATTGTTCTCCCAGCTGATGAATTGTTTATCTCGAGTAAACAAATTTTCCTAATCTTTCTGTTCAAGCGCCATCTAC”, the binding signal was 6.57 RPM ratio (pull-down/input).

For “GATGATTGTTCTCCCAGCTGATGAATTGTCCCTGTCGAGTAAACAAATTTTCCTAATCTTTCTGTTCAAGCGCCATCTAC”, the binding signal is 0.319 RPM ratio (pull-down/input).

Regarding “GATGATTGTTCTCCCAGCTGATGAATTGCTTATGTCGAGTAAACAAATTTTCCTAATCTTTCTGTTCAAGCGCCATCTAC”, the binding signal was 1.87 RPM ratio (pull-down/input).

Consider “GATGATTGTTCTCCCAGCTGATGAATTTGTTGGTTCGAGTAAACAAATTTTCCTAATCTTTCTGTTCAAGCGCCATCTAC”, for which the binding signal is 7.67 RPM ratio (pull-down/input).

These data come from paper PMC12820563, “FoxP3 forms a head-to-head dimer in vivo and stabilizes its multimerization on adjacent microsatellites”.
